# From PubChem BioAssay
# The list is not random: actives were taken first. Their share in the collection is about 3.5%.
# FBW7 activator = human FBW7 E3 ligase activation, primary screen; Q969H0; normalized activity (activation), % at 26.1 µM; 0.13% of 650,000 active; AlphaScreen FBW7–phospho-cyclin E peptide binding, activator screen; AID 1259310; in the data active = normalized activity above about 1.9%;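 also: purified mutant Fbw7 with reduced substrate affinity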
# GPR151 activ = human GPR151 activation | Q8TDV0 | PathHunter beta-arrestin GPR151 cells, luminescence | activation, % at 11.2 µM | 1% of 650,000 active | AID 1508602; in the data active = activation above about 4.9%;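 also: 0% = median of compound wells and 100% = cells with positive control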
# TEAD-YAP block = TEAD-YAP interaction inhibition; HEK-TIYL cells, TEAD-Gal4/YAP UAS-luciferase luminescence; inhibition, % at 9.12 µM; 1.4% of 640,000 active; in the data active = inhibition above about 32%;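 also: 0% = median of test compound wells and 100% = reference inhibitor wells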
# MITF primary = inhibitors of human MITF; inhibition, % at 2.6 µM; AlphaScreen MITF homodimerization, bead proximity signal; 0.91% of 650,000 active; in the data active = inhibition above about 50%;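 also: 0% = vehicle wells with protein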
# Target sequence (O75030 whole entry, looked up): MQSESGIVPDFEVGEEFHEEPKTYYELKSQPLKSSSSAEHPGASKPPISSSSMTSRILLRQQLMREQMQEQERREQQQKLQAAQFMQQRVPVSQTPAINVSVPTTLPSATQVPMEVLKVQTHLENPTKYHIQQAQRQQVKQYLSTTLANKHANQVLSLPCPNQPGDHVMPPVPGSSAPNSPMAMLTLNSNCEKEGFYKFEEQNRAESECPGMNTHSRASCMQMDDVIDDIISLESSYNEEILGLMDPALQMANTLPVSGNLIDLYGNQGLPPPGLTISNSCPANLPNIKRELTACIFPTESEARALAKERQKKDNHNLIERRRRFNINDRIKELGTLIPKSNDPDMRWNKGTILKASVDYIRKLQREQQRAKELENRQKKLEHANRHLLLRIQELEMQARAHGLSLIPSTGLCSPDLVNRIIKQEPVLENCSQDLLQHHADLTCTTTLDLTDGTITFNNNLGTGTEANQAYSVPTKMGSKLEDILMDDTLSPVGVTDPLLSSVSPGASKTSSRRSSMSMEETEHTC
# MITF inh conf = confirmation of human MITF inhibitors; shares compounds with MITF primary; AlphaScreen MITF homodimerization, biotin/His-MITF beads; inhibition, % at 2.6 µM; 16% of 4,700 active; AID 1259372;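 active = inhibition above a cutoff derived from the DMSO control wells, cut at about 28% in these data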;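 also: 0% = MITF dimer wells with DMSO only; inhibitors lower the bead chemiluminescence by keeping MITF from dimerizing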
# AS interf DR = optically interferes with AlphaScreen signal in dose response | shares compounds with MITF primary | AlphaScreen optical interference counterscreen, cell-free | 6% of 480 active | IC50, µM; call rule not given here
# AS interf ctr = counter-screen: compounds optically interfering with AlphaScreen; shares compounds with MITF primary; LysRS AlphaScreen counterscreen, signal interference, triplicate; inhibition, % at 2.6 µM; 7.6% of 4,700 active; AID 1259376;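 active = inhibition above a cutoff derived from the DMSO control wells, cut at about 30% in these data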
# * = called active by the depositor; / = not tested or not shown.
SMILES,FBW7 activator,GPR151 activ,TEAD-YAP block,MITF primary,MITF inh conf,AS interf ctr,others
O=S(=O)(CCN1CCC(c2nc(-c3ccsc3)no2)CC1)c1ccccc1,-0.1,-0.2,7.9,10.7,/,/,
O=C1CC(c2ccc(Br)cc2)=NO1,0.1,-0.4,-7.8,19.0,/,/,
CC(C)OCCCNCc1cc2ccccc2nc1Cl,-0.1,-0.6,5.5,56.1*,11.9,7.0,
CCOC(=O)c1c(NC(=O)C(C)Sc2nnc(CNC(=O)c3cccc(F)c3)n2C)sc2c1CCC2 (stereo not given),-0.1,0.2,-2.8,5.5,/,/,
CCN1CCN(CCCOc2cccc(C)c2C)CC1,0.0,0.0,1.9,67.4*,9.1,8.2,
O=S(=O)(O)c1ccc(N/N=C2\CCc3ccccc32)cc1,-0.3,-0.6,16.4,67.2*,45.7*,-2.3,AS interf DR=>6.48
CCc1ccc(CNCc2ccc(C(=O)O)cc2)cc1,0.0,0.5,-1.0,-1.6,/,/,
O=[N+]([O-])c1ccc(NCc2ccccn2)c([N+](=O)[O-])c1,0.0,1.0,0.6,-20.7,/,/,
CSc1nnc(NC(=O)c2ccc(F)cc2)s1,0.0,-8.1,-34.7,-16.9,/,/,
Cc1ccc(-c2[nH]nc3c2C(c2ccc(OC(=O)c4ccccc4Cl)cc2)C(C#N)=C(N)O3)cc1 (stereo not given),-0.1,0.7,0.7,0.7,/,/,
NC(=O)C1CCN(C2CC(=O)N(c3cccc(Br)c3)C2=O)CC1 (stereo not given),0.5,0.2,5.3,14.4,/,/,
O=C(O)c1ccccc1-c1ccc(/C=C/[N+](=O)[O-])o1,-1.1,0.5,1.7,80.6*,73.4*,-7.2,AS interf DR=>6.48
O=C(CNC1CCCCC1)Nc1ccc(CN2CCCCC2)cc1,0.1,1.0,-7.4,74.5*,5.9,17.6,
c1ccc(CN2CCN(Cc3cccnc3)CC2)nc1,-0.2,0.4,0.0,74.1*,-18.3,-0.7,
CCOc1ccc(NCC(=O)Nc2ccc(F)cc2)cc1,-0.1,-0.3,-26.6,68.1*,5.4,1.4,
CN(C)CCN(Cc1ccccc1)Cc1ccc([N+](=O)[O-])cc1,0.1,0.4,-7.6,66.3*,4.9,2.1,
Cc1cc(NC(=O)CN2CCCCC2)c2ccccc2n1,-0.2,1.0,3.7,50.7*,20.9,-7.7,
COc1cc(OC)c(OC)cc1CN1CCN(Cc2ccccn2)CC1,0.5,-1.5,-8.4,71.3*,9.4,16.3,
CN1C(=O)Cc2cc(NC(=O)NCc3ccccc3)ccc21,-0.1,-0.5,-1.9,6.7,/,/,
CN(C)C(=O)c1cccc(-c2cnc(N3CCOCC3)c3nccn23)c1,-0.5,0.1,-26.2,-2.7,/,/,
O=S(=O)(Cc1ccc(Cl)cc1)NCCN1CCOCC1,0.1,0.2,-1.1,71.7*,9.5,10.1,
O=C1/C(=C/c2ccc3c(c2)OCO3)SC(=S)N1Cc1cccnc1,-0.1,-0.7,-2.9,-1.2,/,/,
CC(C)n1cnc2c(NCCCN3CCCC3=O)nc(Nc3ccccc3)nc21,-0.1,-0.3,12.5,-0.9,/,/,
O=C(c1ccccc1F)N1CCN(C2CCN(Cc3ccccc3)CC2)CC1,-0.1,0.1,5.3,60.8*,9.2,17.9,
COC(=O)C(C)Oc1ccc2c(C)c(Cc3ccccc3)c(=O)oc2c1 (stereo not given),0.5,0.1,-5.9,-18.9,/,/,
SMILES,FBW7 activator,GPR151 activ,TEAD-YAP block,MITF primary,MITF inh conf,AS interf ctr,others
CC1CN(C2CCN(S(=O)(=O)c3ccc4ccccc4c3)CC2)CC(C)O1 (stereo not given),-0.1,0.0,-0.4,51.8*,3.2,6.5,
O=C(Nc1ccc(S(=O)(=O)N2CCCCC2c2cccnc2)cc1)c1ccc(Cl)c([N+](=O)[O-])c1 (stereo not given),-0.1,-1.7,5.4,-4.8,/,/,
CC1CN(C2CCN(Cc3ccccc3[N+](=O)[O-])CC2)CC(C)O1 (stereo not given),-0.1,1.0,6.4,65.9*,-2.6,3.2,
CCN1CCN(CCCCOc2cccc(C(C)=O)c2)CC1,-0.3,1.0,-6.8,59.3*,10.2,18.1,
O=C1C=C(NCc2ccc(Cl)cc2)CC(c2ccco2)C1 (stereo not given),0.3,-0.7,16.3,11.3,/,/,
COc1cc(C)cc2oc(=O)c(Cc3ccccc3)c(C)c12,0.7,-1.1,-0.1,5.8,/,/,
COc1ccc(C2CCN(CC(=O)N3CCOCC3)CC2)cc1,-0.1,1.2,-5.2,6.2,/,/,
O=C(COc1cccc(Br)c1)OCc1csc(Nc2ccccc2)n1,0.1,-0.3,-22.1,-3.7,/,/,
CCS(=O)(=O)N1CCN(Cc2cc(OC)ccc2OC)CC1,0.2,0.6,6.7,47.8,/,/,
CN(C)CCCN(CCCN(C)C)Cc1cccc(C(F)(F)F)c1,-0.1,2.4,6.4,56.7*,-6.1,-4.4,
c1ccc2c(c1)OC[C@@H](c1nc3ccc(-c4ccncc4)cc3[nH]1)O2,0.0,-0.3,-34.6,10.2,/,/,
O=C(CC1S/C(=N/N=C2\CSC(=O)N2)NC1=O)Nc1ccccc1 (stereo not given),-0.3,3.1,-2.5,64.9*,65.8*,100.3*,
CCOC(=O)c1c(C)n(C)c2ccc(OCC(O)CNCC3CCCO3)cc12 (stereo not given),-0.1,-0.1,6.1,24.1,/,/,
CCOC(=O)C1=C(C)NC(=O)NC1c1ccc(OCc2ccccc2)cc1 (stereo not given),-0.1,-1.4,-16.9,3.0,/,/,
COc1ccc(Br)cc1CN1CCN(C(=O)c2cccc(Cl)c2)CC1,-0.3,-1.0,-2.0,52.8*,-1.6,12.5,
O=C1SC(c2ccccc2)=C/C1=C\N1CCOCC1,-0.4,-1.1,-1.6,8.0,/,/,
CCSc1nnc(NC(=O)NC(=O)c2ccc(C(F)(F)F)cc2)s1,0.0,2.7,0.6,-3.3,/,/,
COc1ccc(C(=O)N2CCN(Cc3ccc(C(F)(F)F)cc3)CC2)cc1OC,-0.2,-0.2,48.6*,51.1*,6.6,12.4,
O=C1NC(=O)N(c2ccccc2)C(=O)/C1=C\c1ccc(-c2ccc([N+](=O)[O-])cc2)o1,-0.1,-0.7,-4.3,1.6,/,/,
C=CCOc1cccc(C(Nc2cc(C)ccn2)c2ccc3ccc(C)nc3c2O)c1 (stereo not given),-0.1,-1.3,16.9,-60.0,/,/,
Cc1cc(NC(=O)CN2CCN(c3ccc(F)cc3)CC2)no1,0.1,0.1,-0.9,54.1*,3.6,2.9,
CCOC(=O)c1c(-c2ccc(C)c(C)c2)csc1NC(=O)CN1CCN(C)CC1,0.0,-0.4,8.9,89.7*,-3.3,5.0,
CCc1cccc(OCCCNC(C)CC)c1 (stereo not given),0.3,-0.9,12.0,81.6*,13.6,7.5,
O=C(Cc1csc(-c2ccccc2)n1)NNC(=O)c1cc(-c2ccccc2)n[nH]1,0.7,1.0,1.6,14.2,/,/,
COc1cc(OC)c(OC)cc1CN1CCN(Cc2ccccc2[N+](=O)[O-])CC1,-0.1,-0.1,9.7,72.2*,-1.6,15.1,
SMILES,FBW7 activator,GPR151 activ,TEAD-YAP block,MITF primary,MITF inh conf,AS interf ctr,others
O=[N+]([O-])c1cc2c(cc1CN1CCCCCC1)OCO2,-0.3,0.2,4.5,51.6*,2.9,1.2,
COc1ccc(OC)c(CN2CCN(C(=O)c3ccncc3)CC2)c1,0.1,-0.5,0.5,74.0*,-11.1,1.0,
Cc1sc2ncnc(NCC(c3ccco3)N(C)C)c2c1C (stereo not given),0.2,-1.1,-9.2,61.7*,13.0,13.6,
O=C1C2CC=CC=C2NC(=S)N1CCc1ccc(Cl)cc1 (stereo not given),0.0,-0.9,2.9,0.4,/,/,
CCCN1CCC(N2CCN(S(C)(=O)=O)CC2)CC1,0.0,-0.8,-2.6,68.0*,1.8,15.9,
CCN1CCN(CCCOc2ccc(C)cc2I)CC1,-0.2,-0.5,-5.4,57.1*,6.0,15.6,
N#C/C(=C\c1cn(CC(=O)NCC2CCCO2)c2ccccc12)C(=O)NC1CCCC1 (stereo not given),0.3,-1.3,-0.8,-15.5,/,/,
